Entries with a potency or affinity are not part of this list.

Assay [1] deals with Staphylococcus aureus. The following applies: Concentration 32 ug.mL-1;; ASSAY_TEST Inhibition of Bacterial Growth; detection method Absorption (OD600); MEDIA CAMHB; plate type 384well; NBS; CORNING #3640; time 18 hr.
Assay [2] relates to Escherichia coli. The following applies: Concentration 32 ug.mL-1;; ASSAY_TEST Inhibition of Bacterial Growth; detection method Absorption (OD600); MEDIA CAMHB; plate type 384well; NBS; CORNING #3640; time 18 hr.

As to `COc1cc(OC)c(NC(=O)Cn2nc3c4c5c(sc4ncn3c2=O)CC(C)CC5)cc1Cl` (centres undefined), the values for the Inhibition in assay [1] and in assay [2] were 7.09% and 1.97%, respectively.
The like results for `CCCCn1c(=O)c2sccc2n2c(=O)n(CC(=O)c3ccc(OC)cc3)nc12` were, in that order, 3.9% and 0.74%.
Take `Cc1nnc2c(=O)n(CC(=O)Nc3ccc(C(C)C)cc3)c3ccccc3n12`: the Inhibition (commonly the relative decrease from the control value, in per cent) in assay [1] was 18.68%; in assay [2], -2.69%.
The like results for `O=C(Cn1nc2ccc(Sc3cccc(F)c3)nn2c1=O)NCc1ccc(C(F)(F)F)cc1` were, in that order, 12.64% and -0.57%.
The like results for `COc1ccc(-c2cc3c4nnc(SCC(=O)Nc5cccc(C)c5C)n4ccn3n2)cc1` were, in that order, -11.43% and -10.61%.
In the case of `COc1ccccc1-n1ccn2c(SCc3ccc(C)cc3)nnc2c1=O`, the Inhibition in assay [1] is given as 4.53%; in assay [2], -10.18%.
The like results for `Cc1cccc(CN(c2cccc(F)c2)S(=O)(=O)c2ccc3nncn3c2)c1` were, in that order, -2.24% and -9.18%.
Turning to `Cc1ccc(-c2nnc3c(=O)n(CC(=O)Nc4cc(C)cc(C)c4)c4ccccc4n23)cc1`, the figures for the Inhibition in assay [1] and in assay [2] were 10.86% and 0.18%, respectively.
The like results for `Cc1ccc(-n2ccn3c(=O)n(Cc4cccc(F)c4)nc3c2=O)cc1C` were, in that order, -0.24% and -8.8%.
The like results for `CCc1nnc2ccc(S(=O)(=O)N(Cc3ccccc3F)c3ccc(OC)cc3)cn12` were, in that order, 11.76% and -5.17%.
The like results for `COc1cccc(NC(=O)Cn2nc3ccc(-c4ccc(Cl)cc4)nn3c2=O)c1` were, in that order, -8.23% and -11.86%.
Take `CCc1ccc(N(Cc2ccc(OC)cc2)S(=O)(=O)c2cccn3c(C)nnc23)cc1`: the Inhibition in assay [1] is on record as 5.17%; in assay [2] it was -2.97%.
The like results for `COc1ccc(OC)c(NC(=O)Cn2nc3c(SCc4ccc(Cl)cc4)nccn3c2=O)c1` were, in that order, -7.47% and -4.33%.
For the molecule `COCCCNC(=O)CSc1nnc2c(=O)n(Cc3ccccc3F)ccn12`, the values for the Inhibition in assay [1] and in assay [2] were -1.95% and 0.71%, respectively.
The like results for `COc1cccc(-c2nc(CSc3nc4ccccc4n4c(C)nnc34)c(C)o2)c1OC` were, in that order, 2.75% and -2.95%.
Consider `O=C(Cn1nc2c(=O)n(-c3ccc(Br)cc3)ccn2c1=O)Nc1ccc(F)cc1F`, for which the Inhibition in assay [1] is on record as 3.27%; in assay [2] it was -0.82%.
The like results for `N#CCSc1nnc2c(=O)n(-c3ccccc3)ccn12` were, in that order, 13.33% and 0.91%.
As to `Cc1ccc(CNC(=O)Cn2nc3ccc(SCc4ccc(Cl)cc4)nn3c2=O)cc1`, the Inhibition in assay [1] is recorded as 11.66%; in assay [2], -2.92%.
The like results for `Cc1ccc(Sc2nccn3c(=O)n(CC(=O)Nc4cccc(Br)c4)nc23)c(C)c1` were, in that order, -7.2% and -13.08%.
Regarding `COc1cccc(Sc2nc3ccccc3n3c(=O)n(CC(=O)Nc4cc(C)cc(C)c4)nc23)c1`, the values for the Inhibition in assay [1] and in assay [2] were 0.14% and 3.24%, respectively.
The like results for `CCOC(=O)c1ccc(NC(=O)Cn2nc3c4sc(N5CCCC5)nc4ncn3c2=O)cc1` were, in that order, 6.07% and -11.73%.
Turning to `COc1ccc(-c2cc3c4nn(CC(=O)Nc5c(C)cccc5C)c(=O)n4ccn3n2)cc1`, the Inhibition in assay [1] is 3.68%; in assay [2], -1.14%.
`Cc1ccc(-c2ccc3nn(CC(=O)Nc4c(C)cccc4C)c(=O)n3n2)cc1C`: the Inhibition in assay [1] was -0.95%; in assay [2], -11.36%.
The like results for `O=C(CSc1nc2ccccc2n2cnnc12)NCc1ccccc1Cl` were, in that order, 1.47% and -4.49%.
Regarding `COc1ccccc1-n1ccn2c(SCc3ccccc3C)nnc2c1=O`, the values for the Inhibition in assay [1] and in assay [2] were 16.46% and -2.58%, respectively.
The like results for `COc1ccc(NC(=O)c2ccc3nn(CC(=O)Nc4cccc(SC)c4)c(=O)n3c2)cc1` were, in that order, -4.7% and -9.26%.
For `CCOC(=O)c1ccccc1NC(=O)CSc1nnc2ccc(C(=O)Nc3cccc(F)c3)cn12`, the Inhibition in assay [1] was 9.51%; in assay [2], -2.64%.
The like results for `Cc1ccc(-c2ccc3nn(Cc4cc(F)cc(F)c4)c(=O)n3n2)cc1C` were, in that order, 13.44% and 1.52%.
The like results for `O=C(CSc1nnc2c(=O)n(-c3ccccc3)ccn12)Nc1ccc(Br)cc1` were, in that order, 5.51% and -4.01%.
The like results for `O=C(Cn1nc2c(N3CCSCC3)nc3ccccc3n2c1=O)Nc1ccc(Br)cc1` were, in that order, -2.29% and -4.32%.
For `CC(C)Cn1c(=O)c2sccc2n2c(=O)n(Cc3ccc(Br)cc3)nc12`, the Inhibition in assay [1] is recorded as 2.7%; in assay [2], -6.62%.
The like results for `Cc1ccc(N(Cc2cccc(C)c2)S(=O)(=O)c2cccn3c(C)nnc23)cc1` were, in that order, -2.01% and -15.69%.
The like results for `COC(=O)c1ccccc1NC(=O)Cn1nc2c(Oc3ccccc3)nccn2c1=O` were, in that order, 8.3% and -3.16%.
Consider `COc1ccccc1CNC(=O)Cn1nc2c(N3CCCCCC3)nccn2c1=O`, for which the Inhibition is on record as 17.1% in assay [1] and -0.92% in assay [2].
The like results for `COc1cccc(-n2ccn3c(SCC(=O)Nc4ccc(F)cc4F)nnc3c2=O)c1` were, in that order, 12.12% and -6.2%.
The like results for `Cc1ccccc1Oc1nc2ccccc2n2c(=O)n(CC(=O)Nc3ccccc3C(F)(F)F)nc12` were, in that order, -0.26% and -3.73%.
The like results for `CCOc1ccc(C(=O)CSc2nnc3c(=O)n(-c4cccc(OC)c4)ccn23)cc1` were, in that order, 5.74% and -13.86%.

The values are drawn from ChEMBL document CHEMBL4513146, “CO-ADD screening of Karazin Kharkiv National University (Ukraine) compounds”.
